# According to PubChem BioAssay AID1159580 (chemical genetic matrix, 2015):
# Several values for one entry are separate records, joined by “and”; a condition that tells them apart may be missing. Equal values may be shown once. The campaign covered roughly 5,500 compounds. About 2,000 (36%) were called active. About 18% were inconclusive and are not listed. The list shows a part of the results. Values without a mark were called inactive. No stated cut-off is given here; in the data, active means normalized growth mostly below about 0.91 (no sharp cut-off); inconclusive means no clear call, values can overlap the other calls; inactive means mostly above about 0.92.
# Assay: chemical genetic growth profiling, strain panel (AID 1159580);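 further: tested at 20 µM; growth read once vehicle control cultures reached saturation at 30 °C; 1 = growth at the plate median or of vehicle wells; lower values mean less growth of the strain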
# Conditions: S. cerevisiae deletion strains, growth OD
structure (smiles),measurement,setting,value
Cc1cc(O)c(C=O)c2c1C(=O)Oc1c(COC(=O)/C=C/C(=O)O)c(O)c(C(=O)O)c(C)c1O2,normalized growth,"locus YAL021C, strain ccr4, active compounds read low",0.915
same,normalized growth,"locus YAL026C, strain drs2, active compounds read low",0.841 (active)
same,normalized growth,"locus YAL030W, strain snc1, active compounds read low",0.96
same,normalized growth,"locus YBL061C, strain skt5, active compounds read low",0.96
same,normalized growth,"locus YBR009C, strain hhf1, active compounds read low",0.937
same,normalized growth,"locus YBR021W, strain FUR4, active compounds read low",1.06
same,normalized growth,"locus YBR023C, strain chs3, active compounds read low",0.967
same,normalized growth,"locus YBR171W, strain sec66, active compounds read low",0.983
same,normalized growth,"locus YBR229C, strain ROT2, active compounds read low",0.988
same,normalized growth,"locus YBR231C, strain swc5, active compounds read low",0.885 (active)
same,normalized growth,"locus YBR279W, strain paf1, active compounds read low",0.933
same,normalized growth,"locus YCL011C, strain gbp2, active compounds read low",0.974
same,normalized growth,"locus YCL016C, strain dcc1, active compounds read low",0.992
same,normalized growth,"locus YCL029C, strain bik1, active compounds read low",0.98
same,normalized growth,"locus YCL061C, strain MRC1, active compounds read low",0.912 (active)
same,normalized growth,"locus YCL069W, strain vba3, active compounds read low",0.973
same,normalized growth,"locus YCR088W, strain abp1, active compounds read low",1.02
same,normalized growth,"locus YDL005C, strain med2, active compounds read low",1.02
same,normalized growth,"locus YDL035C, strain GPR1, active compounds read low",0.929
same,normalized growth,"locus YDL040C, strain nat1, active compounds read low",1
same,normalized growth,"locus YDL074C, strain BRE1, active compounds read low",0.936
same,normalized growth,"locus YDL101C, strain DUN1, active compounds read low",0.959
same,normalized growth,"locus YDL185W, strain tfp1, active compounds read low",0.919
same,normalized growth,"locus YDL192W, strain arf1, active compounds read low",0.95
same,normalized growth,"locus YDR001C, strain nth1, active compounds read low",0.998
same,normalized growth,"locus YDR069C, strain doa4, active compounds read low",0.883 (active)
same,normalized growth,"locus YDR101C, strain arx1, active compounds read low",0.977
same,normalized growth,"locus YDR137W, strain rgp1, active compounds read low",1.04
same,normalized growth,"locus YDR150W, strain NUM1, active compounds read low",0.951
same,normalized growth,"locus YDR159W, strain sac3, active compounds read low",0.981
same,normalized growth,"locus YDR162C, strain NBP2, active compounds read low",0.808 (active)
same,normalized growth,"locus YDR195W, strain ref2",1.1
same,normalized growth,"locus YDR297W, strain sur2, active compounds read low",0.957
same,normalized growth,"locus YDR318W, strain mcm21, active compounds read low",0.991
same,normalized growth,"locus YDR334W, strain swr1, active compounds read low",0.891 (active)
same,normalized growth,"locus YDR335W, strain msn5, active compounds read low",0.943
same,normalized growth,"locus YDR388W, active compounds read low",0.992
same,normalized growth,"locus YDR392W, strain spt3, active compounds read low",0.813
same,normalized growth,"locus YDR502C, strain sam2, active compounds read low",0.96
same,normalized growth,"locus YEL003W, strain gim4, active compounds read low",0.977
same,normalized growth,"locus YEL037C, strain rad23, active compounds read low",0.939
same,normalized growth,"locus YEL061C, strain CIN8 (second series), active compounds read low",0.993
same,normalized growth,"locus YEL061C, strain CIN8, active compounds read low",0.97
same,normalized growth,"locus YER015W, strain faa2, active compounds read low",0.874 (active)
same,normalized growth,"locus YER016W, strain bim1, active compounds read low",1.03
same,normalized growth,"locus YER110C, active compounds read low",0.981
same,normalized growth,"locus YER111C, strain swi4, active compounds read low",0.906 (active)
same,normalized growth,"locus YER155C, strain BEM2 (second series), active compounds read low",1.01
same,normalized growth,"locus YER155C, strain BEM2, active compounds read low",1
same,normalized growth,"locus YER167W, strain BCK2, active compounds read low",1.01
same,normalized growth,"locus YFR010W, strain ubp6, active compounds read low",0.873 (active)
same,normalized growth,"locus YGL078C, strain dbp3, active compounds read low",0.969
same,normalized growth,"locus YGL086W, strain mad1, active compounds read low",0.971
same,normalized growth,"locus YGL167C, strain pmr1, active compounds read low",0.993
same,normalized growth,"locus YGL173C, strain kem1, active compounds read low",0.856 (active)
same,normalized growth,"locus YGL227W, strain vid30, active compounds read low",1.02
same,normalized growth,"locus YGL240W, strain doc1, active compounds read low",1.06
same,normalized growth,"locus YGL248W, strain PDE1, active compounds read low",0.947
same,normalized growth,"locus YGL253W, strain hxk2, active compounds read low",0.787 (active)
same,normalized growth,"locus YGR135W, strain pre9, active compounds read low",0.958
same,normalized growth,"locus YGR229C, strain SMI1, active compounds read low",0.734 (active)
same,normalized growth,"locus YGR252W, strain gcn5, active compounds read low",1.12
same,normalized growth,"locus YHR013C, strain ard1, active compounds read low",0.877
same,normalized growth,"locus YHR027C, strain rpn1, active compounds read low",0.761 (active)
same,normalized growth,"locus YHR030C, strain SLT2, active compounds read low",0.973 and 0.971
same,normalized growth,"locus YHR079C, strain IRE1 (second series), active compounds read low",0.994
same,normalized growth,"locus YHR079C, strain IRE1, active compounds read low",0.985
same,normalized growth,"locus YHR094C, strain hxt1, active compounds read low",0.994
same,normalized growth,"locus YHR129C, strain ARP1, active compounds read low",0.937
same,normalized growth,"locus YHR142W, strain chs7, active compounds read low",0.852 (active)
same,normalized growth,"locus YHR200W, strain rpn10, active compounds read low",0.976
same,normalized growth,"locus YIL066C, strain RNR3, active compounds read low",0.896
same,normalized growth,"locus YIL073C, strain SPO22, active compounds read low",0.898
same,normalized growth,"locus YIL125W, strain kgd1, active compounds read low",0.969
same,normalized growth,"locus YIR030C, strain dcg1, active compounds read low",0.993
same,normalized growth,"locus YJL092W, strain hpr5, active compounds read low",0.952
same,normalized growth,"locus YJL095W, strain BCK1 (second series), active compounds read low",0.961
same,normalized growth,"locus YJL095W, strain BCK1, active compounds read low",0.904 and 0.959
same,normalized growth,"locus YJL115W, strain asf1, active compounds read low",1
same,normalized growth,"locus YJL129C, strain trk1, active compounds read low",1.08
same,normalized growth,"locus YJL134W, strain LCB3, active compounds read low",0.978
same,normalized growth,"locus YJL154C, strain vps35, active compounds read low",0.992
same,normalized growth,"locus YJL164C, strain tpk1, active compounds read low",0.935
same,normalized growth,"locus YJL166W, strain qcr8, active compounds read low",0.947
same,normalized growth,"locus YJL168C, strain set2, active compounds read low",0.974
same,normalized growth,"locus YJL187C, strain SWE1 (second series), active compounds read low",0.879
